Hit rate of the full screen: of about 96,000 compounds, about 20,000 (21%) were called active. Not all results are given here. Values without a mark were called inactive.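 Rule for the calls: active = CYP2C19 inhibition above a set limit at 5 µM in the primary screen (cut at about 50% in these data); inactive = the rest.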

Sequence of Cytochrome P450 2C19 (Homo sapiens) (P33261 whole entry, looked up): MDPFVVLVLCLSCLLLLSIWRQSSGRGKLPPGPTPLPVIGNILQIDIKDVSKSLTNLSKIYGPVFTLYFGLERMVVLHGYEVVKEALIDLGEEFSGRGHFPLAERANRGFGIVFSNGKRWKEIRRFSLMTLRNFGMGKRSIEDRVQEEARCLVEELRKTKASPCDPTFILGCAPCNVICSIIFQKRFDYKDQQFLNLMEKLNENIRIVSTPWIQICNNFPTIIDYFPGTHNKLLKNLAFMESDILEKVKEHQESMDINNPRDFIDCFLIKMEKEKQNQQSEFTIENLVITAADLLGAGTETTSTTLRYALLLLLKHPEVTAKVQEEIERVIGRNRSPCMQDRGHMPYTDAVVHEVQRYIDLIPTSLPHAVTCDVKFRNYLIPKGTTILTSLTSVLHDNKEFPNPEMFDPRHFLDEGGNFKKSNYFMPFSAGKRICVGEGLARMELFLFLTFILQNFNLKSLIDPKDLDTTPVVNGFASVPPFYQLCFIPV

This assay addresses Cytochrome P450 2C19 (Homo sapiens) (UniProt P33261). The experiment in a line: blockers of cytochrome P450 2C19 activity – biochemical, luminescence, ADME assay, primary screen (AID 778).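 Note: plate controls were negative control wells for no effect and 2.5 mM tranylcypromine positive control for full effect.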 The settings on record: CYP2C19 Supersomes, luciferin-H EGE luminescence, 30 min; at 5 µM; active compounds read high.
On to `CC(C)NC(=O)CCCn1c(=S)[nH]c2cc3c(cc2c1=O)OCO3`, for which the inhibition is -9.6%.

For `COc1ccc(S(=O)(=O)NC2(C(F)(F)F)N=C3SCCN3C2=O)cc1` (centres undefined), the inhibition was -1.5%.

As for `Cc1cc(C)c2c3c(sc2n1)C(c1ccccc1)C(C#N)=C(N)O3` (centres undefined), the inhibition is -7.9%.

In the case of `Nc1c(-c2cccc(Cl)c2)cnn1-c1cccc([N+](=O)[O-])c1`, the inhibition was 24%.

As to `Cc1occc1C(=O)Nc1cccc(Cn2cccn2)c1`, the inhibition was 57% (active).

Regarding `CS(=O)(=O)N(CC(=O)N1CCN(c2ccc(F)cc2)CC1)C1CCCCC1`, the inhibition was 6.9%.

With `O=C(CSc1nnc(-c2cccs2)n1Cc1ccccc1)N1CCc2ccccc2C1`, the inhibition is 31.9%.

Regarding `Cc1cccn2c(=O)c(/C=C3\SC(=S)N(CC(C)C)C3=O)c(NCCCOC(C)C)nc12`, the inhibition is 14.7%.

In the case of `CC(C)c1ccc(Nc2ncccc2C#N)cc1`, the inhibition was 22.2%.

Consider `O=C(Nc1cccc2ncccc12)c1ccc(-c2ccc(Cl)cc2Cl)o1`, for which the inhibition was -13.7%.

Consider `N#CCCN1CCN(S(=O)(=O)c2ccc(S(=O)(=O)N3CCCC3)cc2)CC1`, for which the inhibition is -7.1%.

For `COCc1nc2ccccc2n1Cc1ccccc1Br`, the inhibition is 55.6% (active).

For the compound `Cc1nn(-c2cc(Cl)ccc2N)c(=O)c2ccccc12`, the inhibition is 8.7%.

With `COc1ccc(S(=O)(=O)N2CCOCC2)cc1C(=O)Nc1nc2ccccc2s1`, the inhibition is 0.4%.

As to `CCOc1ccccc1NC(=O)CCN1CCN(S(=O)(=O)c2ccc(OC)cc2)CC1`, the inhibition is 68.5% (active).

For the compound `C=CCOc1cccc(CNn2cn[nH]c2=S)c1`, the inhibition was 33.9%.

Take `O=C1CCCC2=C1C(c1cccs1)n1nc(SCc3ccccc3)nc1N2` (centres undefined): the inhibition is -10.3%.

Turning to `COc1ccccc1N(C(=O)Cn1nnc2ccccc21)C(C(=O)NCc1ccco1)c1ccc(C)o1` (centres undefined), the inhibition was 68% (active).

Regarding `CS(=O)(=O)N(CC(=O)Nc1ccc(Cl)c(Cl)c1)C1CCCCC1`, the inhibition is 60.7% (active).

As to `Cc1ccc(N2CCN(S(=O)(=O)N(C)C)CC2)cc1Cl`, the inhibition is 59.1% (active).

For `Cc1ccc(Cl)cc1NC(=O)COC(=O)C1CCCCC1`, the inhibition was 32.1%.

For the compound `CS(=O)(=O)c1ccc2nc(NC(=O)CN3CCCCCC3)sc2c1`, the inhibition was -6%.

As for `O=C(Nc1nnc(CCOCCOCCc2nnc(NC(=O)c3ccco3)s2)s1)c1ccco1`, the inhibition was 0.8%.

Consider `Cc1cccc(N2CCN(C(=O)CN(C)S(=O)(=O)c3ccc4c(c3)CCC(=O)N4)CC2)c1C`, for which the inhibition is 6.3%.

For the compound `Cc1c(NC(=O)C(C)OC(=O)c2cc3c4ccccc4n(C)c3s2)c(=O)n(-c2ccccc2)n1C` (centres undefined), the inhibition is 3.3%.

In the case of `CC(=NCc1ccc2c(c1)OCO2)C1=C(O)c2ccccc2C1=O`, the inhibition is 4.5%.

For the compound `O=C(COc1cc(Cl)c(Cl)cc1Cl)NC(=O)NC1CCCC1`, the inhibition is -6.2%.

In the case of `CC(C)(C)n1nnnc1C(c1ccc(F)cc1)N1CCN(Cc2ccc3c(c2)OCO3)CC1` (centres undefined), the inhibition is 25.1%.

Regarding `COc1ccccc1-c1cc(C(=O)NCCCn2ccnc2)no1`, the inhibition was 78.5% (active).

Broadly, the inhibition is the change of the read-out against control, counted positive when it falls.
